Rows were chosen to be rich in hits. Some 2.7% of all compounds tested hit in one or more screens of this group.
aDG glyco act – increases alpha dystroglycan glycosylation | Pro5-aDG cells, alpha-DG glycosylation AlphaScreen (IIH6); 0% Pro5, 100% B10-LARGE cell signal | activation, % at 10 µM | 0.22% of 360,000 active;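 active = activation of at least 8% versus controls, or a plate z-score of at least 8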;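 note: Pro5 are CHO cells carrying HIG-tagged alpha-DG that lacks glycosylation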
MPTP inh – inhibitors of mitochondrial permeability transition pore | isolated mouse mitochondria, Ca2+ swelling absorbance, 30 min | inhibition, % at 10 µM | 1.4% of 360,000 active | AID 602449;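 active = inhibition of 50% or more, scaled per plate between neutral and stimulator controls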;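 note: 0% = DMSO wells given calcium and 100% = 1 mM EGTA wells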
NadD inh – inhibitors of Staphylococcus aureus NadD. purified NadD enzyme, colorimetric absorbance read-out. inhibition, % at 20 µM. 0.78% of 360,000 active; in the data active = inhibition above about 26%
TAG inh – inhibitors of triacylglycerol accumulation | H9c2 cells, Nile Red lipid (TAG) fluorescence; cells loaded with 200 µM oleic acid | 0.66% of 230,000 active | AID 651582 | inhibition, % at 12.5 µM;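 active = pattern-corrected inhibition of lipid staining of at least 50% with the nuclear-stain viability signal not falling by more than 50%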;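 note: 0% = DMSO wells and 100% = triacsin C control wells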
MPTP counter – Rhodamine 123 counter-screen of mitochondrial pore hits; shares compounds with MPTP inh; isolated mitochondria, membrane potential, Rhodamine 123 fluorescence; inhibition, % at 10 µM; 78% of 5,000 active; in the data active = inhibition above about 22%;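 note: 0% = DMSO vehicle and 100% = positive control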
MPTP swell DR – MPTP inhibition, dose response swelling confirmation; isolated mitochondria swelling, absorbance; IC50, µM; AID 651561; 58% of 780 active; shares compounds with MPTP inh; in the data active = IC50 below about 20 µM
MPTP cs DR – counter-screen for mitochondrial permeability transition pore inhibitors, dose response; shares compounds with MPTP inh; isolated mitochondria counterscreen, fluorescence read-out; IC50, µM; 49% of 780 active; AID 651564; in the data active = IC50 below about 80 µM
aDG conf – confirmation of alpha dystroglycan glycosylation activators | shares compounds with aDG glyco act | Pro5-aDG cells, alpha-DG glycosylation, IIH6 AlphaLISA; scaled to LARGE-overexpressing B10 cells as 100% | activation, % at 10 µM (by protocol) | 17% of 600 active;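 active = activation of at least 7% in one or more replicates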;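 note: cells exposed to compound for two days before detection; 0% = DMSO-treated Pro5 cells and 100% = DMSO-treated B10-LARGE cells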
The depositor's hits bear a star; · = no result shown.

SMILES	aDG glyco act	MPTP inh	NadD inh	TAG inh	MPTP counter	others
COc1ccc(CN2CCC(C(=O)Nc3ccc(Oc4cccnc4)cc3)CC2)c(C)c1C	2.2*	83*	-3	·	91*	aDG conf=4.7*
Brc1cccc(-c2nc3c4ccccc4ccn3c2CC2CCCCC2)c1	15*	2	9	·	·	aDG conf=5.8*
Cc1ccc(N2C(=O)N(CC(=O)NCc3ccccc3Cl)C(=O)C2C)cc1 (configuration not stated)	0	-1	-4	-10	·
CCCn1c(=N)n(CC(=O)c2ccc(Cl)cc2)c2ccccc21	3.8*	2	-6	6	·	aDG conf=6.0*
COc1ccc(C2/C=C\CN(C(=O)Nc3ccc(C(F)(F)F)cc3)CC(=O)N2Cc2ccc(F)cc2)cc1 (configuration not stated)	1	103*	0	14	100*
CCOC(=O)c1c(N)n(-c2ccc(N)cc2)c2nc3ccccc3nc12	0	0	1	10	·
O=C(Nc1cccc(C(F)(F)F)c1)N1CCN(C(=O)Nc2cccc(C(F)(F)F)c2)CC1	0	64*	4	·	71*
O=C(Nc1oc2ccc(Cl)cc2c(=O)c1-c1ccc(F)cc1)c1ccco1	1	2	-7	·	·
CC1CCc2c(sc(NC(=O)CSc3ncn[nH]3)c2C#N)C1 (configuration not stated)	0	52*	1	5	26*
COc1ccccc1CNC(=O)CCNS(=O)(=O)c1ccc2c(c1)CC(C)N2C(C)=O (configuration not stated)	0	-1	2	·	·
C=CCNC(=O)CN1C(=O)CSc2ccc(S(=O)(=O)N3CCOCC3)cc21	0	-1	-4	5	·
Nn1cc(-c2ccccc2)nc1SCC(=O)NC1CCS(=O)(=O)C1 (configuration not stated)	6.9*	0	-2	-21	·	aDG conf=1
CC(=O)c1ccc(NC(=S)NC(=O)Cc2ccc(Cl)cc2)cc1	0	2	4	·	·
Cc1c(C(=O)Nc2c(C)n(C)n(-c3ccccc3)c2=O)oc2ccc(Cl)cc12	0	0	2	-9	·
CCN(CCCNC(=O)C1CCN(S(=O)(=O)c2cccc3nonc23)CC1)Cc1ccccc1	8.3*	-4	-6	-1	·	aDG conf=0
Cc1nc(NC(C)c2ccccc2)c2oc3ccccc3c2n1 (configuration not stated)	6.7*	64*	-6	-34	96*	aDG conf=0
COc1ccc(-c2oc(=O)c3cc(OC)c(OC)cc3c2C#C[C@]2(O)CC[C@H]3[C@@H]4CCc5cc(OC)ccc5[C@H]4CC[C@@]32C)cc1	0	-1	4	-3	·
CCOc1ccccc1OCCCC(=O)Nc1cc(S(=O)(=O)N2CCOCC2)ccc1OC	0	0	-4	9	·
Cc1ccc(NC(=O)Cc2nn(C)c(=O)c3ccccc23)cc1F	10*	59*	15	-119	80*	aDG conf=2
CC(=O)NNC(=S)NC(=O)C(c1ccccc1)c1ccccc1	1	-1	3	·	·
N#C/C(=C(/O)COc1ccccc1)c1nc2ccccc2s1	0	84*	-3	7	81*
Cc1ccc(S(=O)(=O)N2CCOCC2)cc1NC(=O)Nc1ccc([N+](=O)[O-])cc1	0	100*	2	-30	99*
CCCNC(=O)C1(C)CCCN(C(=O)C2(c3ccc(Cl)cc3)CCCC2)C1 (configuration not stated)	0	1	-2	2	·
Cc1cc(C(=O)COC(=O)c2cccc(NS(C)(=O)=O)c2)c(C)n1CC1CCCO1 (configuration not stated)	0	4	4	12	·
COc1ccc(-c2cc(C3CCN(c4ccc(C(C)=O)cc4[N+](=O)[O-])CC3)[nH]n2)cc1	10*	84*	10	19	81*	aDG conf=4
SMILES	aDG glyco act	MPTP inh	NadD inh	TAG inh	MPTP counter	others
COc1ccccc1NS(=O)(=O)c1cccc(C(=O)NC2CCN(Cc3ccccc3)CC2)c1	1	80*	-4	-3	87*
O=C(NCC1CCCO1)C(=O)N/N=C/c1ccc(OCc2ccccc2Cl)cc1 (configuration not stated)	0	-1	6	·	·
O=S(=O)(NC(=S)c1ccccc1)c1ccccc1	0	2	-4	-3	·
Cc1ccc(S(=O)(=O)N[C@H](C(=O)OCC(=O)NC(=O)c2cccn2C)C(C)C)cc1	3.6*	0	2	-9	·	aDG conf=1
CCOC(=O)NC(NC(=S)Nc1ccc(OC)cc1)C(Cl)(Cl)Cl (configuration not stated)	0	8	4	1	·
COc1ccc(Nc2cc(C)c3c(O)cccc3n2)cc1	0	36	-2	-1	·
O=c1oc2ccccc2cc1-c1csc(NN=C2CCCCC2)n1	0	1	22	·	·
Cc1ccc(OCCCCNC2CCCCC2)c(C)c1	6.9*	3	1	·	·	aDG conf=1
CN(C)CCn1c(=O)n(Cc2ccccc2)c(=O)c2c3c(sc21)CCCCC3	0	-2	-5	·	·
O=C(NNC(=O)C1CC(=O)N(c2ccc3c(c2)OCCO3)C1)c1ccc(F)cc1 (configuration not stated)	3.3*	0	-6	3	·	aDG conf=0
c1csc(-c2nc3c4ccccc4c4ccccc4c3[nH]2)c1	5.5*	72*	25	9	48*	aDG conf=4
O=C(NCc1cccc(Cl)c1)c1cc(COc2ccc3ncccc3c2)on1	10*	105*	-4	-15	92*	aDG conf=5
COc1cccc(O)c1CN1CCC(C(=O)Nc2ccc(Oc3cccnc3)cc2)CC1	1	18	-1	-11	·
CC(C)(C)[C@H]1COC(=O)[C@H](Cc2ccc(F)cc2)CC/C=C/C[C@@H](CC(=O)N[C@H](CO)Cc2ccccc2)C(=O)N1	0	-2	-6	-2	·
Cc1ccc(NC(=O)COC(=O)C2CC3CCCC(C2)C3=O)c([N+](=O)[O-])c1 (configuration not stated)	1	0	-6	-9	·
CC1(C(=O)NS(=O)(=O)C2CC2)CCCN(C(=O)Cc2ccc3ccccc3c2)C1 (configuration not stated)	0	1	0	8	·
Cc1ccc(NC(=O)c2cc(C)nn2-c2ccccc2)cc1	0	0	-3	-2	·
O=C(NNc1cc(C(F)(F)F)nc2ccccc12)Nc1cccc(Cl)c1	0	67*	0	-10	70*

Screening data: PubChem BioAssay, Sanford-Burnham Center for Chemical Genomics
